Results as given in PubChem BioAssay AID1159580 (chemical genetic matrix, 2015).
Screen size: about 5,500 compounds; about 2,000 (36%) were called active. Another 18% or so got no clear call; they are omitted. Rule as the data show it: active = normalized growth mostly below about 0.91 (no sharp cut-off); inconclusive = no clear call, values can overlap the other calls; inactive = mostly above about 0.92. Some of the results follow.

Test: chemical genetic growth profiling, strain panel (AID 1159580);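 also: tested at 20 µM; growth read once vehicle control cultures reached saturation at 30 °C; 1 = growth at the plate median or of vehicle wells; lower values mean less growth of the strain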
Conditions: growth OD

Measured: normalized growth

CO[C@@]1(NC(=O)C(C(=O)O)c2ccc(O)cc2)C(=O)N2C(C(=O)O)=C(CSc3nnnn3C)CO[C@@H]21 (some centres not stated)
inactive: S. cerevisiae deletion strains, locus YJR075W, strain HOC1, hits give low values 1.02 | S. cerevisiae deletion strains, locus YKL009W, strain mrt4, hits give low values 1 | S. cerevisiae deletion strains, locus YKL068W, hits give low values 1.01 | S. cerevisiae deletion strains, locus YKL085W, strain MDH1 (second series), hits give low values 1.01 | S. cerevisiae deletion strains, locus YKL085W, strain MDH1, hits give low values 1.01 | S. cerevisiae deletion strains, locus YKL160W, strain elf1, hits give low values 0.962 | S. cerevisiae deletion strains, locus YKL190W, strain CNB1, hits give low values 1.02 | S. cerevisiae deletion strains, locus YKR001C, strain vps1, hits give low values 1.02 | S. cerevisiae deletion strains, locus YKR026C, strain gcn3, hits give low values 0.998 | S. cerevisiae deletion strains, locus YKR091W, strain srl3, hits give low values 0.976 | S. cerevisiae deletion strains, locus YLL001W, strain dnm1, hits give low values 0.922 | S. cerevisiae deletion strains, locus YLL026W, hits give low values 0.986 | S. cerevisiae deletion strains, locus YLL041C, strain sdh2, hits give low values 0.988 | S. cerevisiae deletion strains, locus YLR027C, strain aat2, hits give low values 1 | S. cerevisiae deletion strains, locus YLR039C, strain RIC1, hits give low values 1.02 | S. cerevisiae deletion strains, locus YLR058C, strain SHM2, hits give low values 1.01 | S. cerevisiae deletion strains, locus YLR102C, strain apc9, hits give low values 1.02 | S. cerevisiae deletion strains, locus YLR113W, strain HOG1, hits give low values 0.995 | S. cerevisiae deletion strains, locus YLR221C, strain rsa3, hits give low values 0.945 | S. cerevisiae deletion strains, locus YLR258W, strain gsy2, hits give low values 0.984 | S. cerevisiae deletion strains, locus YLR262C, strain YPT6 (second series), hits give low values 0.946 | S. cerevisiae deletion strains, locus YLR262C, strain YPT6, hits give low values 0.999 | S. cerevisiae deletion strains, locus YLR268W, strain sec22, hits give low values 1.04 | S. cerevisiae deletion strains, locus YLR320W, strain mms22, hits give low values 0.967 | S. cerevisiae deletion strains, locus YLR330W, strain CHS5, hits give low values 1.01 | S. cerevisiae deletion strains, locus YLR342W, strain FKS1 (second series), hits give low values 0.996 | S. cerevisiae deletion strains, locus YLR342W, strain FKS1, hits give low values 0.99 | S. cerevisiae deletion strains, locus YLR357W, strain rsc2, hits give low values 0.945 | S. cerevisiae deletion strains, locus YLR370C, strain arc18, hits give low values 0.978 | S. cerevisiae deletion strains, locus YLR371W, strain rom2, hits give low values 1.03 | S. cerevisiae deletion strains, locus YLR384C, strain iki3, hits give low values 0.982 | S. cerevisiae deletion strains, locus YLR418C, strain cdc73, hits give low values 1.02 | S. cerevisiae deletion strains, locus YML016C, strain PPZ1, hits give low values 1 | S. cerevisiae deletion strains, locus YML032C, strain rad52, hits give low values 1.03 | S. cerevisiae deletion strains, locus YML120C, strain ndi1, hits give low values 0.951 | S. cerevisiae deletion strains, locus YML124C, strain tub3, hits give low values 1.01 | S. cerevisiae deletion strains, locus YMR058W, strain fet3, hits give low values 0.975 | S. cerevisiae deletion strains, locus YMR078C, strain ctf18, hits give low values 1.02 | S. cerevisiae deletion strains, locus YMR125W, strain sto1, hits give low values 0.953 | S. cerevisiae deletion strains, locus YMR129W, hits give low values 0.994 | S. cerevisiae deletion strains, locus YMR205C, strain PFK2, hits give low values 0.946 | S. cerevisiae deletion strains, locus YMR223W, strain ubp8, hits give low values 0.985 | S. cerevisiae deletion strains, locus YMR231W, strain pep5, hits give low values 0.991 | S. cerevisiae deletion strains, locus YMR263W, strain SAP30, hits give low values 1.02 | S. cerevisiae deletion strains, locus YMR307W, strain GAS1, hits give low values 0.971 | S. cerevisiae deletion strains, locus YNL067W, strain RPL9B, hits give low values 1.02 | S. cerevisiae deletion strains, locus YNL071W, strain lat1, hits give low values 0.989 | S. cerevisiae deletion strains, locus YNL128W, strain TEP1, hits give low values 1.01 | S. cerevisiae deletion strains, locus YNL153C, strain GIM3, hits give low values 1.01 | S. cerevisiae deletion strains, locus YNL183C, strain NPR1, hits give low values 0.949 | S. cerevisiae deletion strains, locus YNL209W, strain ssb2, hits give low values 0.978 | S. cerevisiae deletion strains, locus YNL233W, strain BNI4, hits give low values 1.01 | S. cerevisiae deletion strains, locus YNL248C, strain rpa49, hits give low values 1 | S. cerevisiae deletion strains, locus YNL250W, strain rad50, hits give low values 1.02 | S. cerevisiae deletion strains, locus YNL271C, strain bni1, hits give low values 1.01 | S. cerevisiae deletion strains, locus YNL298W, strain CLA4, hits give low values 1.02 | S. cerevisiae deletion strains, locus YNL307C, strain MCK1, hits give low values 1.01 | S. cerevisiae deletion strains, locus YNL322C, strain KRE1 (second series), hits give low values 0.971 | S. cerevisiae deletion strains, locus YNL322C, strain KRE1, hits give low values 1.01 | S. cerevisiae deletion strains, locus YNR049C, strain mso1, hits give low values 0.972 | S. cerevisiae deletion strains, locus YNR052C, strain pop2, hits give low values 1.02 | S. cerevisiae deletion strains, locus YOL006C, strain TOP1, hits give low values 1.06 | S. cerevisiae deletion strains, locus YOL012C, strain htz1 0.996 | S. cerevisiae deletion strains, locus YOL147C, strain pex11, hits give low values 1.01 | S. cerevisiae deletion strains, locus YOR001W, strain rrp6, hits give low values 1.01 | S. cerevisiae deletion strains, locus YOR061W, strain CKA2, hits give low values 1 | S. cerevisiae deletion strains, locus YOR069W, strain VPS5, hits give low values 1.01 | S. cerevisiae deletion strains, locus YOR070C, strain gyp1, hits give low values 0.992 | S. cerevisiae deletion strains, locus YOR080W, strain dia2, hits give low values 0.987 | S. cerevisiae deletion strains, locus YOR083W, strain WHI5, hits give low values 0.961 | S. cerevisiae deletion strains, locus YOR106W, strain vam3, hits give low values 0.973 | S. cerevisiae deletion strains, locus YOR136W, strain idh2, hits give low values 1.02 | S. cerevisiae deletion strains, locus YOR144C, strain elg1, hits give low values 1.02 | S. cerevisiae deletion strains, locus YOR184W, strain ser1, hits give low values 1.02 | S. cerevisiae deletion strains, locus YOR231W, strain MKK1, hits give low values 1 | S. cerevisiae deletion strains, locus YOR265W, strain rbl2, hits give low values 0.998 | S. cerevisiae deletion strains, locus YOR270C, strain vph1, hits give low values 0.967 | S. cerevisiae deletion strains, locus YOR290C, strain snf2, hits give low values 0.917 | S. cerevisiae deletion strains, locus YOR316C, strain cot1, hits give low values 1.02 | S. cerevisiae deletion strains, locus YPL051W, strain arl3, hits give low values 0.983 | S. cerevisiae deletion strains, locus YPL055C, strain LGE1, hits give low values 1.02 | S. cerevisiae deletion strains, locus YPL078C, strain atp4, hits give low values 0.97 | S. cerevisiae deletion strains, locus YPL106C, strain sse1, hits give low values 0.94 | S. cerevisiae deletion strains, locus YPL240C, strain hsp82, hits give low values 0.981 | S. cerevisiae deletion strains, locus YPL241C, strain CIN2, hits give low values 1 | S. cerevisiae deletion strains, locus YPL256C, strain CLN2, hits give low values 0.961 | S. cerevisiae deletion strains, locus YPR119W, strain clb2, hits give low values 1.02 | S. cerevisiae deletion strains, locus YPR141C, strain kar3, hits give low values 1.02 | S. cerevisiae deletion strains, locus YPR163C, strain tif3, hits give low values 1.02 | S. cerevisiae deletion strains, locus YPR167C, strain met16, hits give low values 1.02 | S. cerevisiae deletion strains, strain wtn01, hits give low values 1.02 | S. cerevisiae strains, strain wild type, hits give low values 1.01
